This note sets out measurements from PubChem BioAssay (NCI).

Structures are written as SMILES. Compounds without any hit were thinned out: in the full panel of roughly 83,000, 20% have a hit.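 A percent growth of 40 corresponds to 60% growth inhibition; 0 means no net growth; -100 means all cells died. Active threshold: below 10.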 Unmarked numbers belong to inactive results. The source made the active and inactive calls.

What all share (assay): NCI-60 one-dose screen, 48 h (100 = growth as untreated, 0 = no growth, -100 = all killed)
Common to all, as to conditions: 10 µM unless noted

Test [1] deals with HCT-15 colon.
Test [2] concerns HT29 colon.
The subject of test [3] is SNB-75 CNS.
Test [4] has as its system SNB-19 CNS.
In test [5] the test system is U251 CNS.
Test [6] has as its system PC-3 prostate.
Test [7] has as its system SK-MEL-5 melanoma.
Test [8] concerns LOX IMVI melanoma.
Test [9] relates to UACC-62 melanoma.
The test system of test [10] is SK-MEL-28 melanoma.

`CC(=O)O[C@@H]1CCN2C(=O)N(C)c3ccccc3[C@@H]2C1`: the growth was 103% in [1]; 104% in test [2]; 89% in test [3]; 98.3% in test [4]; 102% in test [5]; 89.1% in test [6]. Moreover, the growth is 104% in test [7] and 98.6% in test [8].

`CCCC1CCCCN1C(=O)OCC(C)C` (stereo unspecified): the growth was 108% in test [1]; 102% in test [2]; 99.5% in test [3]; 102% in test [4]; 103% in test [5]; 96.5% in test [6]. In addition, the growth is 109% in [7], 103% in test [9] and 113% in test [10].

`CC(C)=CCC[C@](C)(O)[C@H]1CC[C@]2(C)[C@@H]1CC[C@@H]1[C@@]3(C)C/C(=C/c4cccc([N+](=O)[O-])c4)C(=O)C(C)(C)[C@@H]3CC[C@]12C`: the growth is 83.5% in [1]; 55.4% in test [2]; 0.754% (active) in [3]; 96% in test [4]; 85.7% in [5]; 58.2% in [6]. The growth in [7] was 101%; in [9], 78.1%; in test [10] it was 104%.

For the molecule `CCN(CC)C(=O)CCCCCn1c2ccccc2c2c3c(c4c5ccccc5[nH]c4c21)C(=O)N(O)C3=O`, the growth is 45.9% in [1]; -43.7% (active) in test [2]; 74.4% in test [3]; 47.2% in test [4]; 10.5% in [5]; 30% in test [6]. In addition, the growth in test [7] was 25.9%; in test [8], -59% (active).

For the molecule `CC[C@]12C=CCN3CC[C@@]4(c5cc([C@H]6CCC(=O)N6)c(OC)cc5N(C)[C@H]4[C@@](O)(C(=O)OC)[C@@H]1OC(C)=O)[C@@H]32`, the growth in test [1] is 104% [2.5 µM]; in test [2] it was 103% [2.5 µM]; in test [3], 81.6% [2.5 µM]; in [4], 105% [2.5 µM]; in [5], 98.3% [2.5 µM]; in test [6], 95.5% [2.5 µM]. In addition, the values for the growth in [7] and in test [8] were 99.8% [2.5 µM] and 108% [2.5 µM], respectively.

Consider `Oc1ccc(CCC2CCCC(CCc3ccc(OCCF)cc3)N2)cc1` (stereo unspecified), for which the growth in test [1] is 88.1%; in test [2] it was 87.2%; in [3] it was 78.7%; in [4] it was 101%; in [5] it was 85.8%; in [6] it was 87.8%. Moreover, the growth in test [7] was 90%; in test [8], 98.7%.

Regarding `COC(=O)[C@]12CC[C@@H](C)[C@H](C)[C@@H]1C1=CC[C@@H]3[C@@]4(C)C[C@@H](O)OC[C@](C)(C=O)C4C(=O)C[C@@]3(C)[C@]1(C)CC2` (stereo partly specified), the growth in test [1] was 5.82% (active); in [2], -59.3% (active); in test [3], 13.3%; in test [4], 27.1%; in test [5], 0.219% (active); in test [6] it was 5.85% (active). Also, the results for the growth in [7] and in test [8] were -91.3% (active) and -34.2% (active), respectively.

Regarding `Cc1ccsc1-c1ccc2c(c1)COC2(CCCN(C)C)c1ccc(F)cc1` (stereo unspecified), the growth is 29% in [1]; 17% in test [2]; 34.9% in test [3]; 67.9% in test [4]; 21% in [5]; 45.6% in test [6]. Also, the growth in test [7] was 0.45% (active); in test [9], 44.9%; in test [10] it was 42.5%.

On to `COc1cccc(-c2nn(-c3ccccc3)cc2-c2ccnc(NCCNS(=O)(=O)c3cccc(F)c3)c2)c1`, for which the growth was 24.3% in test [1]; 16.9% in test [2]; 70.6% in test [3]; 37.2% in test [4]; 27% in test [5]; 19.1% in [6]. Besides, the values for the growth in [7] and in test [8] were 26.7% and 38.3%, respectively.

`c1csc(-c2nc(-c3cc4ccccc4c(N4CCOCC4)n3)cs2)c1`: the growth was 90.4% in test [1]; 97.1% in test [2]; 81.5% in test [3]; 87.1% in test [4]; 82.2% in test [5]; 93.4% in test [6]. Also, the growth was 54.5% in test [7], 28.9% in test [9] and 55.2% in test [10].

With `Cc1ccc(/C=C(\C#N)c2cc3ccccc3n2C)cc1`, the growth in test [1] is 10.3%; in test [2] it was 17.1%; in test [3], 19.4%; in test [4], 29.3%; in test [5] it was 30.9%; in test [6], 36.1%. Moreover, the growth in test [7] is 23%; in test [9], 20%; in test [10], 65.4%.

As for `O=S(=O)(NCCNc1cc(-c2cn(-c3ccccc3)nc2-c2cccc(O)c2)ccn1)c1cccc(F)c1`, the growth in test [1] was 5.71% (active); in test [2], 7.47% (active); in test [3], 48.1%; in test [4] it was 51.5%; in [5], 32.3%; in [6], 25.4%. The growth was 26.9% in test [7] and 36.5% in [8].

On to `COc1cc2c3c(c4c5ccccc5[nH]c4c2c(OC)c1OC)C(=O)N(O)C3=O`, for which the growth in [1] is 45.8%; in [2], 52.1%; in test [3] it was 72.6%; in [4] it was 54.5%; in test [5] it was 28%; in test [6], 43.8%. Besides, the growth in test [7] is 11.1%; in test [8], 26.3%.

For the molecule `O=S(=O)(NCCCNc1cc(-c2cn(-c3ccccc3)nc2-c2cccc(O)c2)ccn1)c1ccc(F)cc1`, the growth in test [1] was 6.54% (active); in test [2], 0.761% (active); in test [3], 46.3%; in test [4], 57.4%; in test [5], 31.3%; in test [6] it was 23%. The growth is 31.4% in [7] and 18.9% in test [8].

Consider `O=S(=O)(NCCNc1cc(-c2cn(-c3ccccc3)nc2-c2cccc(O)c2)ccn1)c1ccc(C(F)(F)F)cc1`, for which the growth in [1] is 28.5%; in [2], 4.36% (active); in test [3], 49.7%; in test [4] it was 54.4%; in test [5] it was 36.5%; in test [6], 22.6%. Also, the growth was 36.9% in [7] and 23.5% in [8].

Consider `CC1(C)CC[C@]2(CO)CC[C@]3(C)C(=CC[C@@H]4[C@@]5(C)CC[C@H](NCO)C(C)(C)[C@@H]5CC[C@]43C)[C@@H]2C1`, for which the growth was -76.1% (active) in test [1]; -43.2% (active) in test [2]; -2.38% (active) in test [3]; 17.8% in [4]; -79.4% (active) in [5]; 7.13% (active) in test [6]. Further, the values for the growth in [7], in test [9] and in test [10] were -2.6% (active), -73% (active) and 60.8%, respectively.

As for `O=C(NO)c1ccc(Cn2c(=O)n(-c3ccccc3)c(=O)c3ccccc32)cc1`, the growth in test [1] is 39.6%; in test [2], 41%; in test [3] it was 20.9%; in test [4], 33.4%; in test [5], -3.66% (active); in test [6] it was -7.98% (active). In addition, the growth in [7] is 16.5%; in [9], -24.6% (active); in test [10], -1.55% (active).

Take `COc1cccc(-c2nn(-c3ccccc3)cc2-c2ccnc(NCCCNS(=O)(=O)c3ccc(C(F)(F)F)cc3)c2)c1`: the growth is 22.3% in test [1]; -6.28% (active) in [2]; 47.4% in [3]; 38% in [4]; 27.1% in test [5]; 12.9% in test [6]. Moreover, the results for the growth in test [7] and in [8] were -54.2% (active) and 36%, respectively.

Take `O=C(CCCCCn1c2ccccc2c2c3c(c4c5ccccc5[nH]c4c21)C(=O)N(O)C3=O)N1CCOCC1`: the growth in test [1] was 49.2%; in test [2], 0.235% (active); in [3], 87%; in test [4], 47.3%; in [5] it was 33.9%; in test [6], 26.5%. Moreover, the growth in [7] is 0.765% (active); in [8], -16.8% (active).

As for `COc1ccc(C2c3ccccc3NC(=O)N2C2CCN(C)CC2)c(OC)c1` (stereo unspecified), the growth was 95.6% in test [1]; 100% in [2]; 72.7% in [3]; 93% in test [4]; 100% in [5]; 94.4% in test [6]. The growth in test [7] was 84.7%; in test [8], 103%.

`COc1ccc(O)c(-c2cc(-c3ccc(Cl)cc3)c(C#N)c(=O)[nH]2)c1`: the growth in test [1] was 66.5%; in [2] it was 75.7%; in test [3], 62.7%; in test [4], 69.7%; in test [5], 46.6%; in test [6], 55.6%. In addition, the growth in [7] is 57.7%; in test [8], 63.2%.

Turning to `N#CCCCCCn1c2ccccc2c2c3[nH]c(=O)[nH]c(=O)c3c3c4ccccc4n(CCCCCC#N)c3c21`, the growth in test [1] was 86.6%; in test [2], 27%; in test [3] it was 26.3%; in test [4], 55.6%; in test [5] it was 28.9%; in [6], 64.3%. Also, the growth was 28.6% in test [7] and 31.9% in [8].

On to `COc1cccc(-c2nn(-c3ccccc3)cc2-c2ccnc(NCCCNS(=O)(=O)c3ccc(Br)cc3)c2)c1`, for which the growth was 42.5% in test [1]; 9.65% (active) in [2]; 75.2% in test [3]; 60.2% in [4]; 40.2% in [5]; 26.4% in test [6]. Further, the growth in test [7] was 39.9%; in [8], 56.6%.

Regarding `O=C1CCN2C(=O)Nc3ccccc3C2C1` (stereo unspecified), the growth is 99% in test [1]; 104% in test [2]; 83.4% in test [3]; 92% in [4]; 104% in test [5]; 95.2% in [6]. In addition, the growth in test [7] is 103%; in test [8], 106%.

As to `C=C(C)[C@@H]1CC[C@]2(CN)CC[C@]3(C)[C@H](CC[C@@H]4[C@@]5(C)CCC(=O)NC(C)(C)[C@@H]5CC[C@]43C)[C@@H]12`, the growth is 38.7% in [1]; 11.5% in test [2]; 85.5% in test [3]; 78.4% in [4]; 53.4% in [5]; 37.4% in test [6]. Besides, the growth in [7] was 61.6%; in test [9], 82.5%; in test [10], 89.2%.

For `O=S(=O)(NCCNc1cc(-c2cn(-c3ccccc3)nc2-c2cccc(O)c2)ccn1)c1ccc(Cl)cc1`, the growth was 7.32% (active) in test [1]; 0.572% (active) in test [2]; 53.8% in test [3]; 47.7% in test [4]; 22.1% in test [5]; 14.9% in test [6]. For the same molecule, the growth is 15.5% in [7] and 30% in [8].
